A short description of assay [1]: E. coli DRC41 culture turbidity changes, primary screen, E. coli filamentation inducer project, strain DRC41, OD650, 48 h (AID 1152).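 Also: E. coli MC1000 strain DRC41 lacking acrAB efflux pump and sulA.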 Particulars: E. coli DRC41 (acrAB sulA), higher = more signal, called active from +8 up or from −8 down.
Assay [2] is described as follows: small-molecule binders of probe aLefty1, primary screen, biochemical, small-molecule microarray, 635/667 nm fluorescence (AID 1153).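 Also: score merges spot fluorescence with signal-to-noise ratio from the scanned slide images.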 Particulars: higher = more signal.
A short description of assay [3]: PSAC antagonists in infected red cells, primary screen, cell-based, P. falciparum Indochina, OD700, 1 h (AID 1154). Conditions: P. falciparum Indochina infected RBC osmotic lysis, higher = more signal, called active from +8 up or from −8 down.
A short description of assay [4]: PSAC antagonists in infected red cells, primary screen, cell-based, P. falciparum Indochina, OD700, 2 h (AID 1155).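 Also: lysis reports solute entry through the parasite surface anion channel PSAC; channel blockers reduce lysis of infected cells.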 Particulars: P. falciparum Indochina infected erythrocytes, osmotic lysis OD700; higher = more signal, called active from +8 up or from −8 down.
A short description of assay [5]: osmotic lysis modulators in infected erythrocytes, primary screen, PSAC antagonist project, cell-based, P. falciparum Indochina, OD700, 3 h (AID 1156). Particulars: higher = more signal, called active from +8 up or from −8 down.
Assay [6] in a line: PSAC antagonists in infected red cells, primary screen, cell-based, P. falciparum Indochina, OD700, 18 h (AID 1157). Conditions: P. falciparum Indochina infected erythrocytes, osmotic lysis OD700, 18 h; higher = more signal, called active from +8 up or from −8 down.
Assay [7] is described as follows: modulators of S6 phosphorylation in cells, primary screen, cell-based, A549, cytoblot, luminescence, serum-stimulated (AID 1158).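 Also: serum-stimulated A549 lung adenocarcinoma cells; signal is phosphorylated S6 detected by cytoblot immunostaining with HRP secondary.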 Particulars: A549 phospho-S6 cytoblot, 5 h, higher = more signal.
In assay [8] the target is NADPH oxidase 2 (Homo sapiens) (UniProt P04839). Kind of assay: NOX2-dependent H2O2 signal modulators, primary screen, NOX inhibitor project, cell-based, HEK293-NOX2, PMA-stimulated, Amplex Red fluorescence (AID 1159). Also: test concentration not given here. Particulars: 45 min, higher = more signal, called active from +8 up or from −8 down.
Assay [9] deals with NADPH oxidase 4 (Homo sapiens) (UniProt Q9NPH5). Kind of assay: NOX4-dependent H2O2 signal modulators, primary screen, NOX inhibitor project, cell-based, HEK293-NOX4, tetracycline-induced, Amplex Red fluorescence (AID 1160). Particulars: 45 min, higher = more signal, called active from +8 up or from −8 down.
Assay [10] has as its target NADPH oxidase 5 (Homo sapiens) (UniProt Q96PH1). Kind of assay: NOX5-dependent H2O2 signal modulators, primary screen, NOX inhibitor project, cell-based, HEK293-NOX5, Amplex Red fluorescence (AID 1161). Particulars: HEK293-NOX5, ionomycin, 45 min, higher = more signal.
Assay [11] can be described thus: A549 cell viability effects, profiling panel, calcein-AM fluorescence, 48 h, basal (AID 1162). Also: test concentration not given here. Particulars: higher = more signal.
Assay [12] can be described thus: adipocyte viability effects, profiling panel, cell-based, 3T3-L1 adipocytes, calcein-AM fluorescence, 48 h, basal (AID 1163). Also: test concentration not given here. Conditions: 3T3-L1 adipocytes viability, higher = more signal.
Assay [13] in a line: HepG2 cell viability effects, profiling panel, calcein-AM fluorescence, 48 h, basal (AID 1164). Also: test concentration not given here. Conditions: higher = more signal.
Assay [14] is described as follows: MM1S cell viability effects, profiling panel, calcein-AM fluorescence, 48 h, basal (AID 1165).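 Also: viability of MM1S multiple myeloma cells under basal unstimulated conditions; test concentration not given here.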 Particulars: higher = more signal.
Assay [15] is described as follows: basal RPMI8226 viability, no added stimulus, profiling panel, cell-based, calcein-AM fluorescence, 48 h, PK04 Diversity Set (AID 1166).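 Also: cells grown under basal conditions without added stimulus; test concentration not given here.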 Conditions: RPMI8226 myeloma viability, higher = more signal.
The nature of assay [16]: basal HepG2 mitochondrial membrane potential changes, profiling panel, cell-based, JC-1 fluorescence, 24 h, 100 nL compound (AID 1167). Also: test concentration not given here. Particulars: higher = more signal.
A short description of assay [17]: basal 3T3-L1 adipocyte mitochondrial potential changes, profiling panel, cell-based, JC-1 fluorescence, 3T3-L1 adipocytes, 24 h, 100 nL compound (AID 1168). Also: test concentration not given here. Particulars: JC-1 mitochondrial fluorescence, higher = more signal, called active from +8 up or from −8 down.
Assay [18] can be described thus: basal RPMI8226 mitochondrial membrane potential changes, profiling panel, cell-based, JC-1 fluorescence, 24 h, 100 nL compound (AID 1169). Also: test concentration not given here. Conditions: RPMI8226 myeloma, JC-1 mitochondrial potential fluorescence, higher = more signal.
The nature of assay [19]: basal MM1S mitochondrial membrane potential changes, profiling panel, cell-based, JC-1 fluorescence, 24 h, 100 nL compound (AID 1170). Also: test concentration not given here. Conditions: higher = more signal.
A short description of assay [20]: A549 lung cancer cell viability effects, profiling panel, resazurin fluorescence, 24 h, PK04 Diversity Set (AID 1171). Also: test concentration not given here. Conditions: higher = more signal, called active from +8 up or from −8 down. (In general: The colour change of resazurin is a common sign of viable cells or microbes.)

In PubChem BioAssay one finds z-score and composite z-score data, which are given here for eight molecules.

Activity calls are given as the source filed them.

Sequence of NADPH oxidase 2 (Homo sapiens) (P04839 whole entry, looked up): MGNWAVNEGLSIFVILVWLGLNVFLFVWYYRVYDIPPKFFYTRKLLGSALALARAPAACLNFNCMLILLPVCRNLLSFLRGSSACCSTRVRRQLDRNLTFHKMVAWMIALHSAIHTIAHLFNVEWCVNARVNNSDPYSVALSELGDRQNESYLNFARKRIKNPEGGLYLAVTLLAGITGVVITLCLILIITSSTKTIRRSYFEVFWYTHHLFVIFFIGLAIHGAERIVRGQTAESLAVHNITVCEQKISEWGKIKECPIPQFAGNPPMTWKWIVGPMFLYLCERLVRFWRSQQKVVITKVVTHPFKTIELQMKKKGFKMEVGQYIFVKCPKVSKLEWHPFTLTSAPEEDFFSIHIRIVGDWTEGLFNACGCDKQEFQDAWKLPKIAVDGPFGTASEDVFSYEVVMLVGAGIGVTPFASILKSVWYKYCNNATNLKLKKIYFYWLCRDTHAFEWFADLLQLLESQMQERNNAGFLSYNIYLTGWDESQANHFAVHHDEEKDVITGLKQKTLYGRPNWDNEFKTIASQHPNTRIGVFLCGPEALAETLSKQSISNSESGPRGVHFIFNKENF
Sequence of NADPH oxidase 5 (Homo sapiens) (Q96PH1 whole entry, looked up): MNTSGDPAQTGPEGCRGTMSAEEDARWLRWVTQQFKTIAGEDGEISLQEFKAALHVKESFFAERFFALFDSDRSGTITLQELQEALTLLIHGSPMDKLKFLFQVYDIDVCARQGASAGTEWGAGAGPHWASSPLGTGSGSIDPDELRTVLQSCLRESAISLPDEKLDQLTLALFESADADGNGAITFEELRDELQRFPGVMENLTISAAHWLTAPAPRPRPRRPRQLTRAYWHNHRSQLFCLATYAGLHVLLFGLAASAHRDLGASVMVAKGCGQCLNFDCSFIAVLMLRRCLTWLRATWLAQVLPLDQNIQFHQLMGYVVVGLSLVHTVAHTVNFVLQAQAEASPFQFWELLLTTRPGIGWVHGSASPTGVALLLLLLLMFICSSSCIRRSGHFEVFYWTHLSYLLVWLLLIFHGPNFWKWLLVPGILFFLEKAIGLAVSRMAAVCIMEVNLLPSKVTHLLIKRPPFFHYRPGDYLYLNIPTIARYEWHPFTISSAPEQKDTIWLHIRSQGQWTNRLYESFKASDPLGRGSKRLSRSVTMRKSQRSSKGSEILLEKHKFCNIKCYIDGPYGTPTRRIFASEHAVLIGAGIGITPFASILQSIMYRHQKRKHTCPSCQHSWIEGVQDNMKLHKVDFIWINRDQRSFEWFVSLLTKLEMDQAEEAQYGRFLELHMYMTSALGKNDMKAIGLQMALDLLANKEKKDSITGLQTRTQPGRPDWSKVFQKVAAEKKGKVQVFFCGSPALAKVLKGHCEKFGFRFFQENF
Sequence of NADPH oxidase 4 (Homo sapiens) (Q9NPH5 whole entry, looked up): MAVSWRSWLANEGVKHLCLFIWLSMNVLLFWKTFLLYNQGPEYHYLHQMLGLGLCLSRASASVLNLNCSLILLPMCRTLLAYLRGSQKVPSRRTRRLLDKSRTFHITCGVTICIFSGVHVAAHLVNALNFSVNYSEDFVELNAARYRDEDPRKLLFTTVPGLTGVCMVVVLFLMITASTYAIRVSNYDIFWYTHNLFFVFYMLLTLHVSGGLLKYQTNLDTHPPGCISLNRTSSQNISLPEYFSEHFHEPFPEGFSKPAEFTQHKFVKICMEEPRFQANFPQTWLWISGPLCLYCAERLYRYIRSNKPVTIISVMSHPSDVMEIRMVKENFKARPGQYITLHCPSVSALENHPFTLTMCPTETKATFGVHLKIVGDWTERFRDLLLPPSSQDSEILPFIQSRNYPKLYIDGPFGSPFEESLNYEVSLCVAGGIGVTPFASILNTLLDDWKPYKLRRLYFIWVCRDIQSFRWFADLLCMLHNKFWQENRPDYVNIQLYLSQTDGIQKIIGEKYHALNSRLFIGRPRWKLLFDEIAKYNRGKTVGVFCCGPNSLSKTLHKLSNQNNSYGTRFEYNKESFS

In the case of `COc1cc(CO)cc(I)c1O[C@H]1C=C(C(=O)NCCO)C[C@@H](N(CCN2CCOCC2)C(=O)C2CCOC2)[C@@H]1O` (stereo not given in full), the z-score in assay [1] is 3.66 (inactive); in [3], 8.79 (active); in assay [4], 1.59 (inactive); in assay [5] it was 1.89 (inactive); in assay [6], 0.427 (inactive); in [7], 0.432. Besides, the z-score is -0.568 (inactive) in [8]; 1.29 (inactive) in assay [9]; 0.233 in assay [10]; 0.736 in [11]; -0.917 in [12]; 0.51 in assay [13]. For the same molecule, the z-score was 0.317 in assay [14]; 0.402 in assay [15]; 1.05 in assay [16]; 0.57 (inactive) in assay [17]; 0.0404 in assay [18]; 0.684 in [19]. In addition, the z-score in assay [20] was -0.435 (inactive). This molecule also returned a composite z-score in assay [2] of -0.319.
Take `COC(=O)[C@@]1(Cc2ccccc2)[C@H]2c3cc(C(=O)N4CCCC4)n(CC4CC4)c3C[C@H]2CN1C(=O)c1ccccc1`: the z-score was -1.47 (inactive) in assay [1]; 1.15 (inactive) in assay [3]; 0.194 (inactive) in [4]; 1.68 (inactive) in [5]; 0.69 (inactive) in [6]; 0.222 in assay [7]. Besides, the z-score in [8] is -0.295 (inactive); in assay [9], -2.68 (inactive); in assay [10], -2.49; in assay [11], -1.46; in assay [12] it was 0.643; in assay [13] it was -0.303. Besides, the z-score was -0.39 in assay [14]; -2.15 in assay [15]; 1.51 in assay [16]; -1.77 (inactive) in assay [17]; -0.516 in assay [18]; -0.569 in [19]. Also, the z-score in assay [20] was -1.51 (inactive). This molecule also displayed a composite z-score in assay [2] of 1.54.
Consider `CC1CC/C=C\[C@H]2OC34C=CCN(Cn5nnc6ccccc65)C(=O)[C@H]3N(C(CO)C(C)C)C(=O)[C@@H]4C2C(=O)O1` (stereo not given in full), for which the z-score in assay [1] is 0.532 (inactive); in assay [3], 2.43 (inactive); in assay [4], 0.0805 (inactive); in [5], 0.752 (inactive); in assay [6] it was 0.527 (inactive); in [7] it was -0.174. Further, the z-score in [8] was 1.09 (inactive); in assay [9], 0.134 (inactive); in assay [10], 2.22; in [11], 0.101; in assay [12], 0.0716; in [13], 0.0778. The z-score in assay [14] is 0.654; in assay [15] it was -0.872; in [16], -0.388; in assay [17], -0.573 (inactive); in [18], -0.637; in assay [19] it was -0.454. Further, in [20], the z-score is 0.238 (inactive). Moreover, in assay [2], the composite z-score was 0.0956.
With `COC(=O)[C@@]1(Cc2ccc(F)cc2)[C@H]2c3cc(C(=O)N(C)C)n(CC4CC4)c3C[C@H]2CN1C(=O)c1ccccc1`, the z-score in [1] was -0.98 (inactive); in assay [3], 3.33 (inactive); in assay [4], 1.15 (inactive); in assay [5], 1.07 (inactive); in assay [6], 1.4 (inactive); in assay [7], -0.884. For the same molecule, the z-score is -0.0955 (inactive) in [8]; 0.281 (inactive) in assay [9]; 0.873 in assay [10]; -0.654 in assay [11]; 0.128 in assay [12]; -0.0517 in assay [13]. Moreover, the z-score in assay [14] was -2.21; in [15], -3.32; in assay [16], 1.41; in assay [17], -0.708 (inactive); in [18] it was -0.858; in assay [19] it was -1.21. Also, the z-score in assay [20] was -1.38 (inactive). The molecule also returned a composite z-score in assay [2] of 2.06.
With `CC(C)[C@@H](CO)NC(=O)[C@H]1[C@@H](c2ccccc2)N(c2ccccc2)O[C@@H]1C`, the z-score in assay [1] was 1.6 (inactive); in assay [3] it was 0.785 (inactive); in [4] it was -0.0799 (inactive); in assay [5] it was -0.466 (inactive); in assay [6], -0.0146 (inactive); in assay [7], 0.444. Moreover, the z-score in assay [8] was -0.982 (inactive); in assay [9], 0.366 (inactive); in [10] it was 0.153; in assay [11], 0.407; in [12], -0.159; in assay [13], 0.319. The z-score in [14] is 0.714; in assay [15], 0.285; in assay [16], 0.324; in assay [17], 0.392 (inactive); in assay [18], 0.354; in [19], -1.11. Besides, in assay [20], the z-score is 0.959 (inactive). Moreover, in assay [2], the composite z-score was -0.151.
In the case of `C=CC[C@]12N=C(c3ccc(OCCCO)cc3)O[C@H]1c1ccccc1N(Cc1ccccc1)C2=O`, the z-score is 0.323 (inactive) in assay [1]; 28.8 (active) in [3]; 27.9 (active) in assay [4]; 3.64 (inactive) in assay [5]; 6.21 (inactive) in [6]; -0.329 in [7]. Moreover, the z-score in assay [8] was -0.89 (inactive); in assay [9] it was 0.393 (inactive); in [10], -0.835; in assay [11], -0.739; in assay [12], -0.082; in assay [13], -0.957. Also, the z-score is -3.44 in assay [14]; -3.83 in [15]; -0.433 in [16]; 2.12 (inactive) in assay [17]; -0.982 in assay [18]; -2.48 in [19]. In [20], the z-score was -1.48 (inactive). Besides, the composite z-score in assay [2] stood at 0.445.
As to `CCCC[C@@H]1C[C@H]1[C@@H](NC(=O)c1ccco1)c1ccc(Cl)cc1`, the z-score is -1.54 (inactive) in assay [1]; 4.34 (inactive) in assay [3]; 0.904 (inactive) in assay [4]; 0.365 (inactive) in [5]; 0.74 (inactive) in [6]; -0.321 in assay [7]. For the same molecule, the z-score in [8] was -1.72 (inactive); in assay [9], -2.56 (inactive); in assay [10], 0.0234; in [11], -2.3; in assay [12], -0.679; in [13], -0.746. The z-score in assay [14] was -1.95; in [15] it was -2.24; in assay [16], 2.38; in assay [17], -0.732 (inactive); in assay [18], -0.318; in assay [19], -1.37. Besides, the z-score in [20] is 0.473 (inactive). For the same molecule, in assay [2], the composite z-score worked out at 0.485.
As for `C=C(CCCC)C(=O)CC[C@@H](OC(=O)c1cccnc1)c1ccc(CO)o1`, the z-score in assay [1] was -0.367 (inactive); in [3] it was 3.22 (inactive); in [4], 0.449 (inactive); in assay [5], 0.873 (inactive); in assay [6] it was 0.258 (inactive); in assay [7], 0.264. Further, the z-score in assay [8] is 0.341 (inactive); in assay [9] it was -0.942 (inactive); in [10], -1.04; in assay [11], 0.274; in assay [12], 0.149; in assay [13], 0.909. Further, the z-score in [14] was -0.238; in [15], -0.156; in [16], -1.35; in [17], -0.123 (inactive); in [18], 0.736; in [19], -0.0347. The z-score in assay [20] was -0.192 (inactive). This molecule displayed a composite z-score in [2] of -0.289.
